# From PMC8384837, “Expanding the binding specificity for RNA recognition by a PUF domain”
# Changes are numbered by the printed parent chain.
# Key:
# Test in all cases: yeast three-hybrid, YBZ-1, SC-Leu-His + 0.5 mM 3-AT, 4 days
# Settings in all cases: tags: N-Gal4 AD-HA kept; label: inside an RPR1-promoter hybrid RNA with tandem MS2 sites; ssRNA
# PUM1 PUF domain R5-TRG = PUM1 PUF domain R5-TRG (Homo sapiens, UniProt Q14671 828-1176, C1007T;Q1011G)
# Outline: (§1)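 Sequencing with Illumina followed PCR amplification of the repeat regions from transformants grown four days on SC-Leu (input) or SC-Leu-His + 0.5 mM 3-AT (selection). The transformants were strain YBZ-1 with a LexA–MS2 coat fusion and a HIS3 reporter, carrying Pumilio-1 PUF domain libraries and matching RNA elements. The interaction score is the log change in variant frequency from input to selection, computed in log2 with a pseudocount of 1 for absent variants.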
# PUM1 PUF domain R5-GLW = PUM1 PUF domain R5-GLW (Homo sapiens, UniProt Q14671 828-1176, C1007G;R1008L;Q1011W)
# Outline: as §1
# PUM1 PUF domain R4-VSL = PUM1 PUF domain R4-VSL (Homo sapiens, UniProt Q14671 828-1176, N971V;H972S;Q975L)
# Outline: as §1
# PUM1 PUF domain R6-VFQ = molecular target: T1, PUM1 PUF domain R6-VFQ (Homo sapiens, UniProt Q14671 828-1176, N1043V;Y1044F)
# T1 sequence: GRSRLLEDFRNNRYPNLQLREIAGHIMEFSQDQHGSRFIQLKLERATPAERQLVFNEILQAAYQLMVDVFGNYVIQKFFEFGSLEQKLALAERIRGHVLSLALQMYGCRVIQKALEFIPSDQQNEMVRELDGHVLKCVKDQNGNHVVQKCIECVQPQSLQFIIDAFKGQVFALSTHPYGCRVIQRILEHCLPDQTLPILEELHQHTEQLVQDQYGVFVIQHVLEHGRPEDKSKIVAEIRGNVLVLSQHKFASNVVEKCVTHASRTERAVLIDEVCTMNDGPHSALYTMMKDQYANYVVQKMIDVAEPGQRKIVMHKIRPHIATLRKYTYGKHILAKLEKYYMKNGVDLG
# Outline: as §1
# PUM1 PUF domain R6-LWQ = molecular target: T2, PUM1 PUF domain R6-LWQ (Homo sapiens, UniProt Q14671 828-1176, N1043L;Y1044W)
# T2 sequence: T1 sequence with V216L, F217W
# Outline: as §1
# PUM1 PUF domain R3-TFF = PUM1 PUF domain R3-TFF (Homo sapiens, UniProt Q14671 828-1176, C935T;R936F;Q939F)
# Outline: as §1
# PUM1 PUF domain R5-HKE = PUM1 PUF domain R5-HKE (Homo sapiens, UniProt Q14671 828-1176, C1007H;R1008K;Q1011E)
# Outline: as §1
# PUM1 PUF domain R5-RKC = PUM1 PUF domain R5-RKC (Homo sapiens, UniProt Q14671 828-1176, C1007R;R1008K;Q1011C)
# Outline: as §1
# PUM1 PUF domain R5-SSR = PUM1 PUF domain R5-SSR (Homo sapiens, UniProt Q14671 828-1176, C1007S;R1008S;Q1011R)
# Outline: as §1
# PUM1 PUF domain R8-RFP = PUM1 PUF domain R8-RFP (Homo sapiens, UniProt Q14671 828-1176, N1122R;Y1123F;Q1126P)
# Outline: as §1
# PUM1 PUF domain R4-VPQ = PUM1 PUF domain R4-VPQ (Homo sapiens, UniProt Q14671 828-1176, N971V;H972P)
# Outline: as §1
# PUM1 PUF domain R1-KSN = PUM1 PUF domain R1-KSN (Homo sapiens, UniProt Q14671 828-1176, S863K;R864S;Q867N)
# Outline: as §1
# PUM1 PUF domain R7-RVM = PUM1 PUF domain R7-RVM (Homo sapiens, UniProt Q14671 828-1176, S1079R;N1080V;E1083M)
# Outline: as §1
# PUM1 PUF domain R7-KSG = PUM1 PUF domain R7-KSG (Homo sapiens, UniProt Q14671 828-1176, S1079K;N1080S;E1083G)
# Outline: as §1
# PUM1 PUF domain R2-EWV = PUM1 PUF domain R2-EWV (Homo sapiens, UniProt Q14671 828-1176, N899E;Y900W;Q903V)
# Outline: as §1
# PUM1 PUF domain R1-VTW = PUM1 PUF domain R1-VTW (Homo sapiens, UniProt Q14671 828-1176, S863V;R864T;Q867W)
# Outline: as §1
sequence,measurement,setting,value
GGCUAGAACUAGUGGAUCCCCCGGCGCCCGGCGGCUCGAGCCCGGGUAAGUGUAAAUAGUCUGCAUGCCGCCGGGCGCCAUGCCUGCAGGUCGACUCUAGAAAACAUG,binding signal,PUM1 PUF domain R5-TRG,2.68 log2 enrichment (interaction score)
same,binding signal,PUM1 PUF domain R5-GLW,2.11 log2 enrichment (interaction score)
same,binding signal,PUM1 PUF domain R4-VSL,2.71 log2 enrichment (interaction score)
same,binding signal,PUM1 PUF domain R6-VFQ,3.65 log2 enrichment (interaction score)
same,binding signal,PUM1 PUF domain R6-LWQ,5.83 log2 enrichment (interaction score)
same,binding signal,PUM1 PUF domain R3-TFF,6.12 log2 enrichment (interaction score)
GGCUAGAACUAGUGGAUCCCCCGGCGCCCGGCGGCUCGAGCCCGGGUAAGUGUUAAUAGUCUGCAUGCCGCCGGGCGCCAUGCCUGCAGGUCGACUCUAGAAAACAUG,binding signal,PUM1 PUF domain R5-TRG,2.97 log2 enrichment (interaction score)
same,binding signal,PUM1 PUF domain R5-GLW,1.6 log2 enrichment (interaction score)
GGCUAGAACUAGUGGAUCCCCCGGCGCCCGGCGGCUCGAGCCCGGGUAAGUGUCAAUAGUCUGCAUGCCGCCGGGCGCCAUGCCUGCAGGUCGACUCUAGAAAACAUG,binding signal,PUM1 PUF domain R5-HKE,3.67 log2 enrichment (interaction score)
same,binding signal,PUM1 PUF domain R5-RKC,3.84 log2 enrichment (interaction score)
same,binding signal,PUM1 PUF domain R5-SSR,6.53 log2 enrichment (interaction score)
GGCUAGAACUAGUGGAUCCCCCGGCGCCCGGCGGCUCGAGCCCGGGUAAGCGUAAAUAGUCUGCAUGCCGCCGGGCGCCAUGCCUGCAGGUCGACUCUAGAAAACAUG,binding signal,PUM1 PUF domain R8-RFP,5.8 log2 enrichment (interaction score)
GGCUAGAACUAGUGGAUCCCCCGGCGCCCGGCGGCUCGAGCCCGGGUAAGUGUAUAUAGUCUGCAUGCCGCCGGGCGCCAUGCCUGCAGGUCGACUCUAGAAAACAUG,binding signal,PUM1 PUF domain R4-VPQ,2.78 log2 enrichment (interaction score)
GGCUAGAACUAGUGGAUCCCCCGGCGCCCGGCGGCUCGAGCCCGGGUAAGUGAAAAUAGUCUGCAUGCCGCCGGGCGCCAUGCCUGCAGGUCGACUCUAGAAAACAUG,binding signal,PUM1 PUF domain R6-VFQ,8.19 log2 enrichment (interaction score)
GGCUAGAACUAGUGGAUCCCCCGGCGCCCGGCGGCUCGAGCCCGGGUAAGUGUAAAUCGUCUGCAUGCCGCCGGGCGCCAUGCCUGCAGGUCGACUCUAGAAAACAUG,binding signal,PUM1 PUF domain R1-KSN,4.24 log2 enrichment (interaction score)
GGCUAGAACUAGUGGAUCCCCCGGCGCCCGGCGGCUCGAGCCCGGGUAAGUUUAAAUAGUCUGCAUGCCGCCGGGCGCCAUGCCUGCAGGUCGACUCUAGAAAACAUG,binding signal,PUM1 PUF domain R7-RVM,2.72 log2 enrichment (interaction score)
same,binding signal,PUM1 PUF domain R7-KSG,2.37 log2 enrichment (interaction score)
GGCUAGAACUAGUGGAUCCCCCGGCGCCCGGCGGCUCGAGCCCGGGUAAGUGUAAUUAGUCUGCAUGCCGCCGGGCGCCAUGCCUGCAGGUCGACUCUAGAAAACAUG,binding signal,PUM1 PUF domain R3-TFF,1.36 log2 enrichment (interaction score)
GGCUAGAACUAGUGGAUCCCCCGGCGCCCGGCGGCUCGAGCCCGGGUAAGUGUAAAAAGUCUGCAUGCCGCCGGGCGCCAUGCCUGCAGGUCGACUCUAGAAAACAUG,binding signal,PUM1 PUF domain R2-EWV,5.9 log2 enrichment (interaction score)
GGCUAGAACUAGUGGAUCCCCCGGCGCCCGGCGGCUCGAGCCCGGGUAAGUGUAAAGAGUCUGCAUGCCGCCGGGCGCCAUGCCUGCAGGUCGACUCUAGAAAACAUG,binding signal,PUM1 PUF domain R2-EWV,2.77 log2 enrichment (interaction score)
GGCUAGAACUAGUGGAUCCCCCGGCGCCCGGCGGCUCGAGCCCGGGUAAGUGUAAAUUGUCUGCAUGCCGCCGGGCGCCAUGCCUGCAGGUCGACUCUAGAAAACAUG,binding signal,PUM1 PUF domain R1-VTW,3.57 log2 enrichment (interaction score)
GGCUAGAACUAGUGGAUCCCCCGGCGCCCGGCGGCUCGAGCCCGGGUAAGUCUAAAUAGUCUGCAUGCCGCCGGGCGCCAUGCCUGCAGGUCGACUCUAGAAAACAUG,binding signal,PUM1 PUF domain R7-KSG,0.94 log2 enrichment (interaction score)
